Reference: PubChem BioAssay (Tox21)
Several values for one entry are separate records, joined by “and”; a condition that tells them apart may be missing. Equal entries are not always repeated. Inconclusive results are not listed. Activity calls are given as the source filed them. Unless noted, the call rests on the fitted dose curve; in most records, active means well fitted curve in the direction sought with a large enough effect in the repeat runs; inconclusive means weak or mixed curves; inactive means no such curve, though single readings can be large; an effect the other way counts as inactive or inconclusive.

How the values were obtained:
[1] = qHTS assay to identify small molecule agonists of the constitutive androstane receptor (CAR) signaling pathway - cell viability counter screen (AID 1224836); further: nearly all actives have a fitted effect of over 45% in size; further: potency means the concentration at half of the fitted maximal effect
Outline: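 Viability read-out: CellTiter-Fluor fluorescence after 23 h compound exposure at 37 C/5% CO2 in double-stable HepG2-CYP2B6-hCAR cells, with PK11195 present at 0.75 uM final; compounds tested in 15-point titration.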

[2] = qHTS assay to identify small molecule antagonists of the constitutive androstane receptor (CAR) signaling pathway - cell viability counter screen (AID 1224837); further: nearly all actives have a fitted effect of over 45% in size; further: potency means the concentration at half of the fitted maximal effect
Outline: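 Counter screen run in HepG2-CYP2B6-hCAR cells: 4 hr settle, compound titration (15 concentrations) with 50 nM CITCO, 23 hr at 37 C/5% CO2, CellTiter-Fluor fluorescence.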

[3] = target: Nuclear receptor subfamily 1 group I member 3 (Homo sapiens) (UniProt Q14994); experiment: qHTS assay to identify small molecule antagonists of the constitutive androstane receptor (CAR) signaling pathway (AID 1224838);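 further: HepG2 cells stably expressing hCAR with CYP2B6 luciferase reporter stimulated by CITCO; nearly all actives have a fitted effect of over 40% in size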; further: potency means the concentration at half of the fitted maximal effect
Nuclear receptor subfamily 1 group I member 3 (Homo sapiens), sequence (Q14994 whole entry, looked up): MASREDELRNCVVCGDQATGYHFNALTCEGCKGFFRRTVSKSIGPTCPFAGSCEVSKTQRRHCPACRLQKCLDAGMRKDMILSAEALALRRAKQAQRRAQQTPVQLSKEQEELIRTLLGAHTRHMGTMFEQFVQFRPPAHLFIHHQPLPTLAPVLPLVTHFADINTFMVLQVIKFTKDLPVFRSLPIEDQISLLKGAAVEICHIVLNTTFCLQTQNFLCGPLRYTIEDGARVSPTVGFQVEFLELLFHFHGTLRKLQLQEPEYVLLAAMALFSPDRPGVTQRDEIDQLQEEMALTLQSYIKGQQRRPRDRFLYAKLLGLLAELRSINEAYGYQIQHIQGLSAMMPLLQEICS
Outline: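 Cell line: HepG2 double-stable for hCAR and CYP2B6-2.2kb reporter. Agonist: CITCO, 50 nM final. Compounds: 15 concentrations, 24 h, 37 C. Detection: ONE-Glo luminescence.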

[4] = target: Nuclear receptor subfamily 1 group I member 3 (Homo sapiens) (UniProt Q14994); experiment: qHTS assay to identify small molecule agonists of the constitutive androstane receptor (CAR) signaling pathway (AID 1224839); further: nearly all actives have a fitted effect of over 15% in size; further: potency means the concentration at half of the fitted maximal effect;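 on activation: HepG2 cells stably carrying human CAR and a CYP2B6 luciferase reporter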
Outline: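 Luminescence read-out (ONE-Glo, 30 min, room temperature) from double-stable HepG2-CYP2B6-hCAR cells exposed 24 h to 15-point compound series in presence of 0.75 uM PK11195 final.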

[5] = qHTS assay to identify small molecule antagonists of the estrogen related receptor signaling pathway with the pleiotropic PPARgamma coactivator (PGC) from Tox21 10K library - cell viability counter screen (AID 1224840; active means well fitted cell-killing curve with a large enough effect in the repeat runs, not every such curve was filed as active; further: nearly all actives have a fitted effect of over 40% in size; further: potency means the concentration at half of the fitted maximal effect)
Outline: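 Following seeding of 2,000 PGC/ERR cells/well and 6 hours' incubation, test compounds were delivered in DMSO. The plates then sat 17.5 hours at 37 C before a fluorogenic live-cell protease reagent (CellTiter-Fluor) was read after 30 min.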

[6] = qHTS assay to identify small molecule agonists of the hypoxia (HIF-1) signaling pathway - cell viability counter screen (AID 1224844; calls by dose curve; further: nearly all actives have a fitted effect of over 50% in size; further: potency means the concentration at half of the fitted maximal effect)
Outline: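 Cells (HRE-bla ME-180, 2,000 per well) sat 5 hrs at 37C, got compound for 17 hrs, were read for CCF4-AM FRET, and were finally lysed with CellTiter-Glo for a 30 min room-temperature luminescence read.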

[7] = qHTS assay to identify small molecule agonists of H2AX (AID 1224845; active means well fitted activation curve with a large enough effect in the signal ratio in the repeat runs, not every such curve was filed as active; the % refers to the signal ratio)
Outline: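 Wild-type CHO-K1 cells plated overnight, then exposed 3 hr at 37C to compounds at 15 concentrations (0.76% DMSO). Lysed, then HTRF anti-pH2AX(S139)-cryptate/anti-H2AX-d2 detection after 24 hr at room temperature; emissions 665 and 620 nm.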

[8] = qHTS assay to identify small molecule agonists of the hypoxia (HIF-1) signaling pathway (AID 1224846; active means well fitted activation curve with a large enough effect in the signal ratio in the repeat runs, not every such curve was filed as active; the % refers to the signal ratio)
Outline: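 A low-serum medium (0.5% dialyzed FBS) holding 2,000 HRE-bla ME-180 cells per well is preincubated for 5 hrs, dosed with compounds by pintool, and kept a further 17 hrs at 37C, 5% CO2 before CCF4-AM FRET detection of beta-lactamase.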

[9] = qHTS assay to identify small molecule agonists of H2AX - cell viability counter screen (AID 1224847; calls by dose curve; further: nearly all actives have a fitted effect of over 30% in size; further: potency means the concentration at half of the fitted maximal effect; on activity change, negative = cytotoxicity: top concentration of the series differs between compounds)
Outline: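 CHO-K1 wt, 1000 cells/well, o/n 37C; cpds 15 conc, 3 h 37C, 0.76% DMSO; CellTiter-Glo, 30 min RT, luminescence.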

[10] = qHTS RealTime-Glo MT Cell Viability Assay in HepG2 cells - 24 hour (AID 1224867); further: nearly all actives have a fitted effect of over 50% in size; further: potency means the concentration at half of the fitted maximal effect
Outline: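 Viability was tracked continuously by NanoLuc luminescence from prosubstrate reduced by living HepG2 cells, at successive time points over 40 h of compound exposure. Cells with reagent were preincubated 5 h at 37 °C before compound addition.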

[11] = qHTS RealTime-Glo MT Cell Viability Assay in HEK293 cells - 32 hour (AID 1224868); further: nearly all actives have a fitted effect of over 50% in size; further: potency means the concentration at half of the fitted maximal effect; on activity change, negative = cytotoxic: top concentration of the series differs between compounds
Outline: (§1)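 Viability tracked continuously by luminescence as live cells reduce a prosubstrate for NanoLuc; HEK293 cells preincubated 5 h, compound-treated at 37 C, and read at 0, 8, 16, 24, 32 and 40 h.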

[12] = A CellTox Green Cytotoxicity Assay to monitor cytotoxicity in HEK293 cells - 0 hour (AID 1224869); further: nearly all actives have a fitted effect of over 50% in size
Outline: (§2)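 Fluorescence intensity, read at 0, 8, 16, 24, 32 and 40 h of compound treatment, reflected dye binding to DNA of dead HEK293 cells; compounds (23 nL, DMSO) were added 5 h after plating cells with reagent.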

[13] = qHTS RealTime-Glo MT Cell Viability Assay in HepG2 cells - 40 hour (AID 1224870); further: nearly all actives have a fitted effect of over 50% in size; further: potency means the concentration at half of the fitted maximal effect
Outline: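 HepG2 cells mixed with RealTime-Glo MT reagents (NanoLuc plus cell-permeant prosubstrate) were seeded at 600 cells/well, incubated 5 h at 37 C/5% CO2, then pinned with compounds in DMSO; nonlytic luminescence tracked viability during 40 h treatment.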

[14] = A CellTox Green Cytotoxicity Assay to monitor cytotoxicity in HEK293 cells - 40 hour (AID 1224871); further: nearly all actives have a fitted effect of over 45% in size; further: potency means the concentration at half of the fitted maximal effect
Outline: as §2

[15] = qHTS RealTime-Glo MT Cell Viability Assay in HEK293 cells - 16 hour (AID 1224872); further: nearly all actives have a fitted effect of over 50% in size; further: potency means the concentration at half of the fitted maximal effect; on activity change, negative = cytotoxicity: top concentration of the series differs between compounds
Outline: as §1

[16] = target: Thyrotropin receptor (Homo sapiens) (UniProt P16473); experiment: qHTS assay to identify small molecule agonists of the thyroid stimulating hormone receptor (TSHR) signaling pathway (AID 1224843; calls by dose curve; further: nearly all actives have a fitted effect of over 45% in size)
Thyrotropin receptor (Homo sapiens), sequence (P16473 whole entry, looked up): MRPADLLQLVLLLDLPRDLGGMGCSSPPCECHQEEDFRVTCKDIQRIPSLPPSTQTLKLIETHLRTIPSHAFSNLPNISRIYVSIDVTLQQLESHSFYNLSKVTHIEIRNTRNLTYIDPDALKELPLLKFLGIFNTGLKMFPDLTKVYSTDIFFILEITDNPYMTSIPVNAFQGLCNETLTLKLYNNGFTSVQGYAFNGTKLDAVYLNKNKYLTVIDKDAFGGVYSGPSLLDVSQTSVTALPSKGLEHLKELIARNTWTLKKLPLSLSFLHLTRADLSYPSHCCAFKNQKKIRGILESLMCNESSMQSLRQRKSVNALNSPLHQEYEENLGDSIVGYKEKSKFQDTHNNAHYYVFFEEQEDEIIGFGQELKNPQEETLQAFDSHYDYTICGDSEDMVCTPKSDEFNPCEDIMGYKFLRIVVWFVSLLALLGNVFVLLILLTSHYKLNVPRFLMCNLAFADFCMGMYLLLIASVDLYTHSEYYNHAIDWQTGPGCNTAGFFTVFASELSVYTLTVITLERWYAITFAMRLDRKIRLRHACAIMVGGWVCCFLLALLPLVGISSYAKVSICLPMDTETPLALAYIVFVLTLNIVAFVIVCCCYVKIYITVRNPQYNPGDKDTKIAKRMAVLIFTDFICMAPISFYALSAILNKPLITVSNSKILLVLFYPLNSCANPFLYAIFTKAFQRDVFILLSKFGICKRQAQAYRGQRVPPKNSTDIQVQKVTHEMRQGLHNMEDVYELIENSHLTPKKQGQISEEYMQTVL
Outline: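 Cell line HEK293 with TSHR; density 800/well. Exposure 30 min RT. Readout HTRF cAMP (cAMP-d2/anti-cAMP-cryptate), 1 h RT before reading.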

[17] = qHTS assay to identify small molecule antagonists of the estrogen related receptor (ERR) signaling pathway from Tox21 library (AID 1224848); further: nearly all actives have a fitted effect of over 50% in size; further: potency means the concentration at half of the fitted maximal effect
Outline: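 Screening used an ERR reporter line supplied by NTP, exposed for 18 h at 37 C to library compounds delivered in DMSO. Signal was luciferase luminescence developed with ONE-Glo at room temperature for 30 min.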

[18] = qHTS assay to identify small molecule agonists of the estrogen related receptor (ERR) signaling pathway from Tox21 library (AID 1224849; calls by dose curve; further: nearly all actives have a fitted effect of over 15% in size); conditions: ERR reporter cell line, ONE-Glo luciferase, 18 h; at 42.5 µM (top of the series)
Outline: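 Screening used an NTP-provided ERR luciferase cell line. Compounds in DMSO were added 6 h after seeding and left 18 h at 37 C before a 30 min ONE-Glo step and luminescence reading.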

[19] = qHTS assay to identify small molecule antagonists of the estrogen related receptor signaling pathway with the pleiotropic PPARgamma coactivator (PGC) from Tox21 10K library (AID 1224841; call rule not given here)
Outline: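 qHTS antagonist format: PGC/ERR cells, 2k/well, compound in DMSO by pin transfer after 6 h attachment, 18 h treatment at 37 C, One-Glo luminescence read at 30 min.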
On the % scale 0 is the no-effect control and ±100 the full control effect.

C#Cc1ccc(-c2ccccc2F)cc1
inactive: Potency [1] | Potency [2] | Potency [3] | Potency [4] | Potency [5] | Potency [6] | Potency [7] | Potency [8] | Potency [9] | Potency [10] | Potency [11] | Potency [12] | Potency [13] | Potency [14] | Potency [15]

NC(=S)NC(N)=S
inactive: Potency [1] | Potency [2] | Potency [3] | Potency [4] | Potency [5] | Potency [16] | Potency [6] | Potency [7] | Potency [8] | Potency [9] | Potency [10] | Potency [11] | Potency [13] | Potency [14]

C=C(C)c1cccc(C(=C)C)c1
inactive: Potency [1] | Potency [2] | Potency [3] | Potency [4] | Potency [5] | Potency [16] | Potency [6] | Potency [7] | Potency [8] | Potency [9] | Potency [10] | Potency [11] | Potency [12] | Potency [14] | Potency [15]

CC(C)(C)c1ccc(C(O)CCCN2CCC(C(O)(c3ccccc3)c3ccccc3)CC2)cc1 (stereo not drawn)
inactive: Potency [4] | Potency [12]
active: Potency [1] 23.7 µM | Potency [2] 26.6 µM | Potency [3] 26.6 µM | Potency [6] 21.3 µM | Potency [9] 34.8 µM | Potency [10] 6.01 µM | Potency [11] 4.77 µM | Potency [14] 7.56 µM | Potency [15] 6.74 µM

C[C@@H](O)[C@H](N)C(=O)O
inactive: viability change, negative = cytotoxic [1] -1.25% [at 19 µM] | activity change, negative = cytotoxicity [2] 9.9% [at 19 µM] | activity, negative = inhibition [3] 17.3% [at 19 µM] | activation [4] -3.11% [at 19 µM] | viability change, negative = cytotoxic [5] 0.388% [at 19 µM] | activity change, negative = cytotoxicity [6] -2.15% [at 15.8 µM] | activation (H2AX phosphorylation) [7] 0.0265% [at 31.6 µM] | activation [8] -0.487% [at 15.8 µM] | activity change, negative = cytotoxicity [9] -4.33% [at 31.6 µM] | activity change, negative = cytotoxicity [10] 0.0975% [at 15.8 µM] | activity change, negative = cytotoxic [11] 0.135% [at 15.8 µM] | cytotoxicity increase [14] -7.08% [at 15.8 µM] | activity change, negative = cytotoxicity [15] -1.06% [at 15.8 µM]

C=Cc1cccc(C)c1
inactive: Potency [1] | Potency [2] | Potency [3] | Potency [4] | Potency [5] | Potency [16] | Potency [6] | Potency [7] | Potency [8] | Potency [9] | Potency [10] | Potency [11] | Potency [13] | Potency [14]

CN(C)c1ccc(C(=C2C=CC(=[N+](C)C)C=C2)c2ccc(N(C)C)cc2)cc1
inactive: Potency [4] | Potency [12]
active: Potency [1] 7.66 µM and 6.86 µM and 5.96 µM | Potency [2] 8.59 µM and 7.7 µM and 5.31 µM | Potency [3] 27.2 µM and 27.3 µM and 13.3 µM | Potency [5] 9.64 µM and 4.33 µM and 11.9 µM | Potency [6] 19.4 µM and 54.9 µM | Potency [9] 3.17 µM and 12.7 µM and 13.9 µM | Potency [11] 2.74 µM and 6.92 µM and 2.39 µM | Potency [13] 34.5 µM and 43.6 µM and 26.8 µM | Potency [14] 21.9 µM and 21.3 µM | Potency [15] 6.88 µM and 19.5 µM and 7.56 µM

Clc1nnc(Cl)c2ccccc12
inactive: Potency [1] | Potency [2] | Potency [3] | Potency [4] | Potency [5] | Potency [6] | Potency [8] | Potency [9] | Potency [10] | Potency [11] | Potency [12] | Potency [13] | Potency [14] | Potency [15]

COc1ccc2cc1Oc1ccc(cc1)C[C@H]1c3c(cc4c(c3Oc3cc5c(cc3OC)CCN(C)[C@@H]5C2)OCO4)CCN1C
active: Potency [1] 26.6 µM | Potency [2] 23.7 µM | Potency [3] 23.7 µM | Potency [5] 21.1 µM | Potency [17] 29.8 µM | Potency [10] 23.9 µM | Potency [11] 5.35 µM | Potency [13] 23.9 µM
inactive: Potency [4] | Potency [16] | Potency [6] | activity change, positive = activation [18] -56.4% | Potency [12]

CCCC1CCC(=O)CC1
inactive: Potency [1] | Potency [2] | Potency [3] | Potency [4] | Potency [5] | Potency [6] | Potency [7] | Potency [8] | Potency [9] | Potency [10] | Potency [11] | Potency [13] | Potency [14] | Potency [15]

CCCC(=O)OC(C)(C)Cc1ccccc1
inactive: Potency [1] | Potency [2] | Potency [3] | Potency [4] | Potency [5] | Potency [6] | Potency [7] | Potency [8] | Potency [9] | Potency [10] | Potency [11] | Potency [12] | Potency [13]
active: Potency [14] 24.5 µM

Cc1ccc(O)c(O)c1
inactive: Potency [1] | Potency [2] | Potency [3] | Potency [19] | Potency [8] | Potency [17] | Potency [10] | Potency [12] | Potency [13]
active: Potency [4] 47.2 µM

OC/C=C/CO
inactive: Potency [1] | Potency [2] | Potency [3] | Potency [4] | Potency [5] | Potency [16] | Potency [6] | Potency [7] | Potency [8] | Potency [9] | Potency [10] | Potency [11] | Potency [13] | Potency [14] | Potency [15]

CCCCC(CC)COC(=O)CCCCC(=O)OCc1ccccc1 (stereo not drawn)
inactive: Potency [1] | Potency [2] | Potency [3] | Potency [4] | Potency [5] | Potency [16] | Potency [6] | Potency [7] | Potency [8] | Potency [9] | Potency [11] | Potency [12] | Potency [13] | Potency [14]

CCCC[P+](C)(CCCC)CCCC
inactive: Potency [1] | Potency [2] | Potency [3] | Potency [4] | Potency [5] | Potency [16] | Potency [6] | Potency [7] | Potency [8] | Potency [9] | Potency [10] | Potency [12] | Potency [13] | Potency [14] | Potency [15]

CC1(C)CC(O)CC(C)(C)N1
inactive: Potency [1] | Potency [2] | Potency [3] | Potency [4] | Potency [5] | Potency [16] | Potency [6] | Potency [7] | Potency [8] | Potency [9] | Potency [10] | Potency [11] | Potency [13] | Potency [14] | Potency [15]

CC(C(=O)O)c1ccc2c(c1)[nH]c1ccc(Cl)cc12 (stereo not drawn)
inactive: Potency [1] | Potency [2] | Potency [3] | Potency [4] | Potency [5] | Potency [16] | Potency [6] | Potency [7] | Potency [8] | Potency [9] | Potency [10] | Potency [11] | Potency [12] | Potency [14] | Potency [15]
